Compound activity as filed in PubChem.
Only some compounds are listed: those with a hit (about 9.3% of all), similar ones and a draw of the others.
VACV Venus inh: vaccinia inhibition (Venus reporter); Vaccinia virus Venus reporter expression, fluorescence; Potency, µM (doses to about 36.5 µM), hits mostly inhibitors; actives 0.46% (n = 330,000); calls by dose curve; tested in A549 cells; note: nearly all actives have a fitted effect of over 30% in size
HCMV antiviral: inhibitors of human cytomegalovirus | actives 4.5% (n = 410,000) | HFF cells, HCMV-luciferase reporter, 72 h; active compounds read low | activity change, negative = inhibition, % at 57.5 µM; in the data active = activity change below about -60%; inconclusive = no clear call, values can overlap the other calls; inactive = above about -39%
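Inhibition of viral replication was scored as loss of reporter luminescence in HFFs infected with HCMV-luciferase (MOI 1 PFU/cell) for 72 h; compounds tested at 2 doses, normalized to buffer and Salinomycin controls.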
Sm TGR block: blocks Schistosoma mansoni thioredoxin glutathione reductase; purified TGR, DTNB reduction, TNB absorbance 405 nm; Potency, µM (doses to about 114 µM), hits mostly inhibitors; actives 3% (n = 360,000); AID 485364; note: nearly all actives have a fitted effect of over 60% in size
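First, TGR (20 nM dispensed) and NADPH were mixed with compound. Second, a 15 min room-temperature incubation followed. Third, further NADPH and then DTNB were added to start the reaction. Finally, TNB absorbance was monitored kinetically.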
HCV inhibitor: HCV inhibition. actives 3.4% (n = 340,000). Potency, µM (doses to about 41.8 µM), most hits filed as inhibitors. Huh7.5.1 HCVcc-Cre infection, luciferase reporter, 44 h
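Compounds are dispensed onto cells plated 4 h earlier at 1,000 per well, with HCVcc-Cre virus (about 0.5 moi) added next. Following 44 h of culture, luminescent signal is measured for 15 sec after 15 min with substrate at room temperature.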
Vaccinia mCherry: vaccinia inhibition (mCherry reporter); AID 720579; Potency, µM (doses to about 36.5 µM), most hits filed as inhibitors; Vaccinia virus mCherry reporter infection, fluorescence; actives 0.63% (n = 310,000); calls by dose curve; tested in A549 cells; note: nearly all actives have a fitted effect of over 35% in size
FMDV inh: blocks foot and mouth disease virus; FMDV antiviral cell-based qHTS; Potency, µM (series often up to 57.9 µM), most hits filed as inhibitors; actives 1.2% (n = 410,000); AID 1159524; calls by dose curve; tested in HEK293T cells; note: read-out not given here; nearly all actives have a fitted effect of over 45% in size
A number is an active result; n = inactive; u = inconclusive; x = no result given; ! = not active in a repeat; [ ] = another dose, or the depositor's remark. Unless noted, calls come from the whole dose curve; as a rule, active = well fitted curve in the direction sought with a large enough effect; inconclusive = small, poorly fitted or top-dose-only effect, or another doubt; inactive = no such curve, though single readings can be large; an effect the other way counts as inactive or inconclusive.

SMILES	VACV Venus inh	HCMV antiviral	Sm TGR block	HCV inhibitor	Vaccinia mCherry	FMDV inh
COc1cc2c(cc1OC)CN(c1ccc(-c3ccccc3OC)nn1)CC2	n	x	n	u	n	35µM
CCOc1ccc(C2CC(=O)c3c([nH]c(C(=O)OC4CCC(C)CC4)c3C)C2)cc1 (stereo unspecified)	n	n	n	x	n	n
CCN1CCN(c2cc(N3CCc4ccccc4C3)c(F)cc2[N+](=O)[O-])CC1	u	n	n	4.5µM	n	n
CCOC(=O)C1CCN(Cc2ccc(F)c(F)c2)CC1	n	n	n	n	n	n
Cc1cc(C)cc(NC(=S)Nc2ccc(Cl)c(Cl)c2)c1	n	-68.4	n	n	n	n
Cc1ccc2oc(=O)n(CCCOc3ccccc3Cl)c2c1	n	n	n	x	n	n
CC(C)(CN1CCOCC1)NS(=O)(=O)c1ccccc1	n	n	n	n	n	n
CCOC(=O)c1ccc(NC(=O)C(=O)NCCc2ccc(OC)cc2)cc1	n	n	n	n	n	n
CC(C)=C(NC(=O)c1ccccc1)C(=O)NC(Cc1ccccc1)C(=O)O (stereo unspecified)	n	n	n	n	n	n
CCOC(=O)CC(=O)Nc1ccn[nH]1	x	n	n	n	x	n
N#CC1=C2SCN(Cc3ccccc3)CN2C(=O)CC1c1cccs1 (stereo unspecified)	n	n	n	n	n	n
Cc1nnc(NC(=O)c2cccn(Cc3ccc(Cl)cc3)c2=O)s1	n	n	n	x	n	u
COc1ccc(C2CC(=O)N3CN(C4CCCCC4)CSC3=C2C#N)c(OC)c1 (stereo unspecified)	n	n	3.16µM	x	n	n
C[C@]12CCC(=O)C[C@@H]1CC[C@@H]1[C@@H]2CC[C@]2(C)[C@@H](C(=O)COC(=O)CCC(=O)O)CC[C@@H]12	n	-61.4!	n	n	n	n
CCCCNC(=O)CCCN1C(=O)c2cccnc2Sc2ccccc21	x	n	n	n	x	n
CC(C)Cc1nc(N2CCN(C(=O)c3ccco3)CC2)c(C#N)c2c1CCC2	n	n	u	u	n	25µM
CCC(=O)N1CCc2cc(S(=O)(=O)CCC(=O)NCCC3=CCCCC3)ccc21	n	n	n	n	n	n
CCN(CC)C(=O)Cn1cc(S(=O)(=O)CC(=O)N2CC(C)OC(C)C2)c2ccccc21 (stereo unspecified)	n	n	x	n	n	n
CC(Sc1nc(-c2ccco2)nc2c1c(=O)n(C)c(=O)n2C)C(=O)O (stereo unspecified)	x	n	40µM	n	x	n
Cc1cccc(C)c1NC(=S)Nc1ccc(Cl)c(Cl)c1	n	n	n	n	n	n
CC(=O)N1CCN(c2nc(CC(C)C)c3c(c2C#N)CCC3)CC1	n	n	n	u	n	n
COc1ccc(NC(=S)Nc2ccc(C)c(Cl)c2)cc1OC	x	u	n	n	x	n
Cc1ccc(N(CC2=NCCN2)c2cccc(O)c2)cc1	n	-66!	n	u	n	n
COc1ccccc1-c1ccc(NC2CCCC2)nn1	n	n	n	u	x	n
Cc1ccc(NC(=S)Nc2cc(-c3ccccc3)[nH]n2)cc1Cl	n	-71.9	n	n	n	n
SMILES	VACV Venus inh	HCMV antiviral	Sm TGR block	HCV inhibitor	Vaccinia mCherry	FMDV inh
N#CC1=C2SCN(Cc3ccccc3)CN2C(=O)CC1c1ccc2c(c1)OCO2 (stereo unspecified)	x	n	3.55µM	n	x	n
COc1ccc(Nc2nc(C)nc3c2nnn3Cc2ccccc2)cc1OC	u	n	n	u	x	u
COc1ccc2[nH]c(=O)c(CN(CC3CCCO3)C(=O)Nc3ccccc3OC)cc2c1 (stereo unspecified)	u	n	n	u	u	n
OCCN(CCO)CC(O)COc1ccc(Br)cc1 (stereo unspecified)	x	n	n	n	x	n
O=C(CCn1cnc(-c2ccccc2)c1-c1ccccc1)N/N=C/c1ccc(O)cc1	x	u	n	n	x	u
COc1cccc(/C=N/Nc2nnc(C)n2N)c1OCc1ccccc1Cl	n	n	n	22µM	n	n
Oc1ccc(Cl)c2cccnc12	n	n	x	u	u	n
CC(=O)N1c2ccc(S(=O)(=O)NCC3CCC(C(=O)NCc4ccc(C)o4)CC3)cc2CC1C (stereo unspecified)	n	n	n	n	n	n
CC(C)c1ccc(CN(C(=O)C2COc3ccccc3O2)C2CCS(=O)(=O)C2)cc1 (stereo unspecified)	x	-93.7	n	n	x	n
CCCCCc1c(C)nc(N2CCc3ccccc3C2)[nH]c1=O	n	n	n	n	n	n
Cc1ccc(NC(=O)CN2C(=O)CC(c3ccc(C)c(C)c3)=Nc3ccccc32)cc1	n	n	n	x	n	n
OCCN(CCO)CC(O)COc1ccc(C23CC4CC(CC(C4)C2)C3)cc1 (stereo unspecified)	n	-62.0	n	u	n	n
COc1cc(C(=O)COC(=O)c2cc([N+](=O)[O-])ccc2N2CCOCC2)ccc1OC(F)F	n	n	n	1.1µM	n	u
Cc1ccc(NC(=S)Nc2ccc(Cl)c(Cl)c2)c(OC(F)F)c1	u	-74.6	n	u	n	u
COc1cccc(-c2noc(CCCC(=O)NCc3ccco3)n2)c1	n[7.34 µM]	n	44.7µM	x	n[7.34 µM]	n
O=C1CC(N2CC=C(c3ccccc3)CC2)C(=O)N1c1ccc(F)cc1 (stereo unspecified)	n	x	8.91µM	n	n	n
COc1cccc(NC(=O)CN2CCN(c3ccccc3F)CC2)c1	n	n	n	n	x	n
O=C(Cc1cccc2ccccc12)Nc1ccc(OC(F)F)c(Cl)c1	n	n	n	n	n	n
COC(=O)C(Cc1ccc(O)cc1)NC(=O)c1ccccc1OC (stereo unspecified)	n	n	n	n	n	n
Cc1ccc2c(Cl)cc(Cl)c(O)c2n1	u	-75	x	u	u	10µM!
Cc1cccc(N2CCN(C(=O)CCS(=O)(=O)c3ccc4c(c3)CC(=O)N4C)CC2C)c1 (stereo unspecified)	n	n	12.6µM	x	n	n
Fc1ccc(N/N=C2/CCSc3sccc32)c(F)c1	n	n	25.1µM	n	n	n
Cn1c(=O)c2cc(NC(=O)Cc3ccccc3F)ccc2n1-c1ccc(C(C)(C)C)cc1	n	n	x	x	n	n
CCC(O)C1CCN(C(=O)c2cc(COc3ccc4ncccc4c3)on2)CC1 (stereo unspecified)	n	x	n	1.8µM	n	u
Cc1cccc(-c2noc(CCC(=O)NCc3ccco3)n2)c1	x	n	n	n	x	n
COC(=O)c1[nH]c2c(c1C)C(=O)CC(c1ccccc1)C2 (stereo unspecified)	u	-69	n	u	n	x
COc1ccc(N2CCN(C(=O)CCNC(=O)c3ccccc3)CC2)cc1	n	n	n	n	n	n
CCOc1ccc(OCC)c(NC(=O)CN(C)S(=O)(=O)c2ccc3nc(C)sc3c2)c1	n	u	n	u	u	32µM
